Test results: the supplement of paper PMC3545927
This is one part of the list. How many sequences the whole screen found active is unknown.

Target: furin, P09958
Assay: furin cleavage Z-score vs untreated control; higher = more cleavage, active = 3.5 or more, inactive = 1 or less, 8 variable residues between constant flanks
In short: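 The cleavage Z-score was derived for purified furin acting on 8-mer peptides held on magnetic beads and fused to a cDNA oligonucleotide. Digests lasted 7.5, 15 or 30 min at 1:10 enzyme:substrate in 50 mM HEPES pH 7.5 with CaCl2 and NaCl. Sequencing counts of released DNA, log-transformed against furin-free reactions, were lowess-adjusted and scaled by median absolute deviation.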

Chain of furin, P09958 (P09958 whole entry): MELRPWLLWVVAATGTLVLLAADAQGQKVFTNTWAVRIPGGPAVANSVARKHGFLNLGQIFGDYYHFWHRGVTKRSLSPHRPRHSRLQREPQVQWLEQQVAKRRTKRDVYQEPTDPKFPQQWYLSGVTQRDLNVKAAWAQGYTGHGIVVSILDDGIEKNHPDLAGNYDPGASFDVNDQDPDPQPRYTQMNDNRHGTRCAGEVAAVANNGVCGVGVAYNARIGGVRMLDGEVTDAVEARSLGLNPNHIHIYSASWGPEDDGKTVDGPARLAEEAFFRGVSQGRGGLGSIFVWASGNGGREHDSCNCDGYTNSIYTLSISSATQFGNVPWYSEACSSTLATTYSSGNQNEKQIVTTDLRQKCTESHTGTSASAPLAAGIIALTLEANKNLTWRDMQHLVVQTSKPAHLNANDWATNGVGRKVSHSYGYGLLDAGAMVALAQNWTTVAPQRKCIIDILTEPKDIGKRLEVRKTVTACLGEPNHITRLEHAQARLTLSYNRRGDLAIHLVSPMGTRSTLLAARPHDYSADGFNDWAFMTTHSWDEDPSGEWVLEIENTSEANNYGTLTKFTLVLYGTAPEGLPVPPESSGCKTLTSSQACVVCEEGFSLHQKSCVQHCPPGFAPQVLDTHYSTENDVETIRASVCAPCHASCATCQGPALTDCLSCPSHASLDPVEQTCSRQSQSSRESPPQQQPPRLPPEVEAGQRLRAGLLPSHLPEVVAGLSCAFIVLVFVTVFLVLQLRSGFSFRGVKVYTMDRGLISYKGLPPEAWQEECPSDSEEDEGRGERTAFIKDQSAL

Row | Sequence | furin cleavage Z-score (7.5 min) | furin cleavage Z-score (15 min) | furin cleavage Z-score (30 min)
1 | CAEIEVPCHRAGNASASA [HC2444] | 1.1 | 1.09 | 0.798 (inactive)
2 | CAVFDITKLLAGNASASA [HC603] | 0.928 (inactive) | -0.333 (inactive) | 0.0832 (inactive)
3 | CAKAARAKKIAGNASASA [FS-600] | -0.438 (inactive) | -0.00567 (inactive) | -0.411 (inactive)
4 | CAAATAFVGAAGNASASA [HC1073] | -1.28 (inactive) | -0.663 (inactive) | -0.282 (inactive)
5 | CASPLTTSQTAGNASASA [HC1060] | 0.0213 (inactive) | -0.739 (inactive) | 0.362 (inactive)
6 | CALKARRKKSAGNASASA [FS-176] | 7.34 (active) | 8.84 (active) | 7.56 (active)
7 | CALSNRTMKSAGNASASA [FS-615] | 1.04 | -0.454 (inactive) | 0.561 (inactive)
8 | CARLYREKKSAGNASASA [FS-1651] | 0.828 (inactive) | 2.77 | 3.88 (active)
9 | CAEKARKGKSAGNASASA [FS-413] | -1.2 (inactive) | -1.61 (inactive) | -0.85 (inactive)
10 | CAMLYRHKKSAGNASASA [FS-829] | 0.949 (inactive) | 1.65 | 1.42
11 | CAEPKRIKKSAGNASASA [FS-157] | 3.63 (active) | 4.2 (active) | 3.26
12 | CAEPPCHRPSAGNASASA [HC2339] | 0.111 (inactive) | -0.455 (inactive) | -0.0572 (inactive)
13 | CARLHQWISSAGNASASA [HC1140] | 0.126 (inactive) | -1.75 (inactive) | -1.83 (inactive)
14 | CASFARIKKWAGNASASA [FS-717] | -0.31 (inactive) | -0.161 (inactive) | 1.88
15 | CAEPGREKKSAGNASASA [FS-414] | -0.759 (inactive) | 0.432 (inactive) | -0.848 (inactive)
16 | CAIKCRTKKSAGNASASA [FS-803] | 1.77 | 4.04 (active) | 3.26
17 | CALYDVVTKLAGNASASA [HC1458] | 0.188 (inactive) | 0.0294 (inactive) | -0.805 (inactive)
18 | CAWCTTPCSGAGNASASA [HC1948] | 1.23 | 0.244 (inactive) | 1.72
19 | CAEVECHRPSAGNASASA [HC2352] | 1.1 | 0.203 (inactive) | 0.236 (inactive)
20 | CAFREVPCHRAGNASASA [HC2427] | 0.22 (inactive) | 0.297 (inactive) | 0.623 (inactive)
21 | CAPERLASCRAGNASASA [HC387] | -0.263 (inactive) | 0.599 (inactive) | 1.53
22 | CAVSCCSMSYAGNASASA [HC2017] | 0.592 (inactive) | -0.576 (inactive) | 1.57
23 | CAKRSRDARRAGNASASA [FS-45] | 1.61 | -0.052 (inactive) | 2.16
24 | CAGSHRRQRRAGNASASA [FS-434] | 9.09 (active) | 10.6 (active) | 8.98 (active)
25 | CASSNQLQRRAGNASASA [NG1] | 0.397 (inactive) | 2.01 | -0.568 (inactive)
26 | CAAISRRQRRAGNASASA [FS-743] | 6.03 (active) | 8.53 (active) | 7.79 (active)

Row | Sequence | furin cleavage Z-score (7.5 min) | furin cleavage Z-score (15 min) | furin cleavage Z-score (30 min)
27 | CAARMILMTHAGNASASA [HC1581] | -0.255 (inactive) | -1.76 (inactive) | -1.15 (inactive)
28 | CAAYMNTPGLAGNASASA [HC931] | -0.513 (inactive) | -1.08 (inactive) | 0.157 (inactive)
29 | CAMEPCSQHLAGNASASA [HC1719] | 2.46 | 0.794 (inactive) | 2.77
30 | CAGDDDDKAGAGNASASA [EK1] | -2.21 (inactive) | -1.96 (inactive) | 0.274 (inactive)
31 | CARGSRFSKSAGNASASA [FS-83] | -0.0204 (inactive) | -0.301 (inactive) | 0.871 (inactive)
32 | CARGIRPVGRAGNASASA [FS-2932] | -0.929 (inactive) | -0.4 (inactive) | 0.111 (inactive)
33 | CARGKRSAGPAGNASASA [FS-1951] | 11.6 (active) | 13.8 (active) | 9.13 (active)
34 | CARGKRSCHAAGNASASA [FS-2333] | 5.25 (active) | 5.05 (active) | 5.61 (active)
35 | CARGKRFSQSAGNASASA [FS-2934] | 0.749 (inactive) | 2.29 | 2
36 | CARGKRSPKSAGNASASA [FS-2672] | 11.3 (active) | 11 (active) | 9.78 (active)
37 | CARGQRSVKAAGNASASA [FS-3250] | 0.885 (inactive) | -0.415 (inactive) | 1.5
38 | CARGKRLDGPAGNASASA [FS-3188] | 0.0707 (inactive) | 0.484 (inactive) | -0.699 (inactive)
39 | CAETPCSAHLAGNASASA [HC2472] | -0.0785 (inactive) | -0.846 (inactive) | -1.94 (inactive)
40 | CAVCSCLWMMAGNASASA [HC526] | -0.293 (inactive) | -0.986 (inactive) | -0.164 (inactive)
41 | CARHRRALDTAGNASASA [FS-2943] | 5.7 (active) | 5.62 (active) | 5.06 (active)
42 | CARHRRRGSPAGNASASA [FS-2146] | 0.761 (inactive) | 1.81 | 1.39
43 | CARHRRMLTPAGNASASA [FS-2946] | 5.72 (active) | 9.34 (active) | 8.35 (active)
44 | CARHRRYKALAGNASASA [FS-2556] | -0.784 (inactive) | -0.33 (inactive) | 3.08
45 | CARHRRLLSIAGNASASA [FS-3256] | -0.899 (inactive) | -0.261 (inactive) | -0.784 (inactive)
46 | CARKKKLVSTAGNASASA [FS-2560] | -1.01 (inactive) | -1.81 (inactive) | -1.46 (inactive)
47 | CARHRRGQETAGNASASA [FS-2145] | 0.466 (inactive) | 0.563 (inactive) | 2.26
48 | CARKKRNGLTAGNASASA [FS-2155] | 5.12 (active) | 6.11 (active) | 6.82 (active)
49 | CARHRRSLRLAGNASASA [FS-1717] | 6.94 (active) | 6.95 (active) | 9.37 (active)
50 | CARHRRVNGTAGNASASA [FS-2492] | 0.115 (inactive) | -0.477 (inactive) | -0.55 (inactive)
51 | CARKKKTEGTAGNASASA [FS-2423] | -1.18 (inactive) | 0.416 (inactive) | 0.176 (inactive)
